Our source for the sensor-assay potency score (higher = more potent) values is the OligoGym collection.
Further: reference of the scale not given here.

The target in one experiment is SULT1A2. The experiment is described as follows: pooled miR-30 sensor sort-seq; sequence = guide strand. Conditions: shRNA.
In the case of TGGGACTTTGAACTCAAGGAAG, the sensor-assay potency score (higher = more potent) is -1.59. The same measure, in the same setting: for TGTGTTTTTCAGAGTCTCCATC the value was -0.796. Still for that read-out and setting: for ATGAGGTCCACAGTCTCCTCTG the value was -1; for TCCAGCCATGAACTTCTCCAGG, -1.76. The same measure, in the same setting: the value for TTTATTCTGGAGCCTCTTGGTC was -0.833. The sequence TGGTCCATGAACTCCCGGCGGA came in with a sensor-assay potency score (higher = more potent) of -1.53.

For ACCCATAGGACACTTCTCCAGC, the sensor-assay potency score (higher = more potent) is -2.4. The same measure, in the same setting: the value for TTTTTCAGAGTCTCCATCCCTG was -0.0359; that for TCTTGCACGTGCTGGTACCAGG was -1.6. TAGGAAACCGCCACATCCTTTG registered a sensor-assay potency score (higher = more potent) of -0.928.

The target of a further experiment is SULT6B1. The description is as above. The note with it: shRNA.
The sequence TAATTTGTCATAGTGGAGGTGA yielded a sensor-assay potency score (higher = more potent) of 0.271. On the same count and under the same terms, for TAATATGAACTTAACATTGTCG the value was 0.349. The same measure, in the same setting: the value for TGTCCTTTCATGAACTGTCTGA was 0.266; that for TAATTCACTGACAATGTGGAGA was -0.0659. Same read-out and setting: for TATTCTCGAAGATAGACCCAGG the value was -0.373; for TATAATATGAACTTAACATTGT, -0.395. For the sequence TTATTCTCGAAGATAGACCCAG, the sensor-assay potency score (higher = more potent) is -0.349.

As for TGAACTTAACATTGTCGCCATC, the sensor-assay potency score (higher = more potent) was -1.22. On the same count and under the same terms, for TACTGCTGTATCTTTAGGGTTT the value was -0.446. The same measure, in the same setting: for TGGAATATCGGGGACATCGTTG the value was -1.15. On the same count and under the same terms, the value for TATTAATTCACTGACAATGTGG was -0.366; that for TATGAACTTAACATTGTCGCCA was 0.543.

In a further experiment the target is SUN1. Described as above. The note with it: shRNA.
Consider TTCAGGGAGACAGCGCTGCTGG, for which the sensor-assay potency score (higher = more potent) was -1.01. On the same count and under the same terms, for TTTGTTTGTGCTTCTGCGCTGT the value was 0.665; for TCGAGTCACAGCATCCTGCAGG, -0.812.

As for TTGGAAAGCTGTGTCGTCGGGT, the sensor-assay potency score (higher = more potent) is 0.562. The same measure, in the same setting: for TAGAATAAACTCTCGACACGGG the value was -0.0133; for TTTTCTAATCCATAGACGGCGA, -0.893; for TTTGTTGTTCTGGCCGCTCGGT, -0.815. Same read-out and setting: the value for TTCTTCAGGGAGACAGCGCTGC was -0.739. As for TTGTTTGTGCTTCTGCGCTGTT, the sensor-assay potency score (higher = more potent) is -0.561. On the same count and under the same terms, the value for TTGTTGTTCTGGCCGCTCGGTT was -1.37; that for TTTTGGTTTCGTAAGTTTCAGA was -0.848.

A further experiment has as its target SURF1. The experiment is described as above. The note with it: shRNA.
In turn, TCTGTCAGCCTCACCATCCCAA came in with a sensor-assay potency score (higher = more potent) of -0.843.

TCAGCTTCCACTTCCGACGCTG: the sensor-assay potency score (higher = more potent) is 0.863. As for TTCAGGATTCACTTTCTTCCTG, the sensor-assay potency score (higher = more potent) is -0.13. The same measure, in the same setting: for TTGAAATACTGCATTATCCAGG the value was -0.184; for TTTCTTAAACCACAGGTAGGAT, -0.803; for TTGTGGCAGATGCTTCTGCTGC, -1.64.

For the sequence TCAGGATTCACTTTCTTCCTGG, the sensor-assay potency score (higher = more potent) is 0.148.
